Among the data in PubChem BioAssay AID463195 (Sanford-Burnham Center for Chemical Genomics, 2010) are inhibition values, retold here.

Out of some 330,000 compounds screened, about 4,600 (1.4%) were called active. The sample holds actives, similar compounds and a random draw of the others, so the mix is not that of the screen.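 How the source made its calls: active means inhibition of 40% or more at the single tested concentration; inactive means the rest.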

The nature of this assay: growth inhibitors of isogenic TIM10 control yeast, primary screen, counter-screen for tim10-1 yeast inhibitor project, luminescence, uHTS (AID 463195).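 Further: wild-type TIM10 isogenic control strain grown at permissive 25 °C; 0% = DMSO yeast wells and 100% = minimal medium wells without yeast.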 The following applies: S. cerevisiae TIM10 strain growth, BacTiter-Glo luminescence, 24 h; at 10 µM; active compounds read high.
As for `Cc1cccc(OCc2nnc(SCc3nc4cc(C(F)(F)F)ccc4c(=O)[nH]3)o2)c1`, the inhibition is 23% (inactive).

As to `O=Cc1c(Nc2ccccc2Cl)nc2ccccn2c1=O`, the inhibition is 4.5% (inactive).

For the compound `Cn1ccnc1SCC(=O)Nc1ccc2c(c1)OCCO2`, the inhibition was 8.81% (inactive).

Regarding `C/C(=N/NC(=S)Nc1ccccc1)c1ccc2c(c1)OCO2`, the inhibition is 43.2% (active).

With `O=C(c1ccc(-n2cnnn2)cc1)N1CCN(C(c2ccccc2)c2ccccc2)CC1`, the inhibition is 2.74% (inactive).

As to `CCOC(=O)CSc1nc2ccc(C)cc2n2cnnc12`, the inhibition was 3.21% (inactive).

Consider `COc1cc(CC(=O)N2CCC(n3nccc3NC(=O)C3CC3)CC2)cc(OC)c1OC`, for which the inhibition was -1.91% (inactive).

For the compound `Nc1ccccc1SC(C[N+](=O)[O-])c1ccccc1` (centres undefined), the inhibition was 59.3% (active).

In the case of `CS(=O)(=O)N(CC(=O)Nc1ccc(Cl)c(Cl)c1)C1CCCCC1`, the inhibition was 27.6% (inactive).

Turning to `Cc1ccccc1C(=O)NC(=S)Nc1ccc(N2CCN(C(=O)c3ccccc3)CC2)cc1`, the inhibition was -9.29% (inactive).

In the case of `O=C(Nc1ccncc1)c1ccc(Cl)c([N+](=O)[O-])c1`, the inhibition was -47.9% (inactive).

Take `C[C@@H](NC(=O)OC(C)(C)C)c1nnc(S(=O)(=O)Cc2ccccc2)o1`: the inhibition was 40.3% (active).

For the compound `Cc1ccc(NC(=O)c2cccs2)cc1S(=O)(=O)N(C)C`, the inhibition is 46.1% (active).

As for `O=C(Cc1ccccc1)NC(=S)Nc1ccc(N2CCCCC2)cc1`, the inhibition was 40.2% (active).

With `CC1=C(C(=O)Nc2cc(C)ccn2)C(c2cnn(C)c2)C2=C(CC(c3ccccc3)CC2=O)N1` (centres undefined), the inhibition is 6.51% (inactive).

For `COc1ccccc1N1CCN(S(=O)(=O)c2ccc3c(c2)NC(=O)CS3)CC1`, the inhibition was 12.3% (inactive).

Consider `C[C@H](NC(=O)OC(C)(C)C)c1nnc(SCC(=O)Nc2ccc(Br)cc2)o1`, for which the inhibition was 9.84% (inactive).

As for `O=C1C2N=NN(CC(=O)N3N=C(c4cccc5ccccc45)CC3c3ccccc3)C2C(=O)N1c1ccccc1` (centres undefined), the inhibition was 22.8% (inactive).

Consider `O=[N+]([O-])c1ccc(N2CCN(c3ccc(F)cc3)CC2)cn1`, for which the inhibition is 9.61% (inactive).

With `O=C(Nc1ccc(Cl)cc1)OCc1cc(-c2ccccc2)on1`, the inhibition is 6.71% (inactive).

For the compound `COc1ccc(C2CC(=O)Oc3ccc(C(C)(C)C)cc32)cc1` (centres undefined), the inhibition was -0.738% (inactive).

For the compound `COc1ccc(C(=O)N2CCCC(C(=O)c3ccccc3OC)C2)cc1OC` (centres undefined), the inhibition was 1.3% (inactive).

With `CC1=C(C(N)=O)C(c2ccc(Br)cc2)n2ncnc2N1` (centres undefined), the inhibition is -4.88% (inactive).

With `CC(C)(C)c1cc(C(=O)N/N=C/c2ccc([N+](=O)[O-])s2)n[nH]1`, the inhibition was 22% (inactive).

For the compound `O=C(COC(=O)c1ccccc1)c1ccc2c(c1)OCCO2`, the inhibition is 3.76% (inactive).

With `Cc1nn2c(c1-c1ccccc1)N=C(c1ccco1)CC2c1ccccc1` (centres undefined), the inhibition was 48.1% (active).

Take `Cc1ccc(NC(=O)CSc2sc3c(O)cc(=O)[nH]c3c2C#N)cc1C`: the inhibition was -6.33% (inactive).

`COc1cc(/C=C/CO)cc(OC)c1O[C@@H]1O[C@H](CO)[C@@H](O)[C@H](O)[C@H]1O`: the inhibition is -4.81% (inactive).

As to `COc1cc2ccccc2cc1C(=O)Nc1ccc(NC(=O)c2cccs2)cc1`, the inhibition is -34.6% (inactive).
